SMN2 splice up – SMN2 splice variant enhancement; HEK293 SMN2-luciferase splicing reporter, luminescence, 30-36 h; Potency, µM (doses to about 46.1 µM), usual class: activators; actives 2.8% (n = 210,000); AID 1458; further: nearly all actives have a fitted effect of over 55% in size
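HEK293 cells carry an SMN2 minigene-luciferase reporter in which exon 7 inclusion puts luciferase in frame. Cells were seeded at 2000 cells/well, attached for 10-12 hours, then exposed to compounds for 30-36 hours at 37C before ONE-Glo luminescence.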
ELG1 genotoxic – induces genotoxicity in HEK293T cells with luciferase-tagged ELG1; HEK293T ELG1-luciferase reporter, luminescence, 16 h; Potency, µM (top dose mostly 46 µM), usual class: activators; actives 1.3% (n = 330,000); further: nearly all actives have a fitted effect of over 60% in size
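After overnight (16 hr) compound treatment at 37 °C, ELG1-luciferase HEK293T cells were lysed with ONE-Glo; luminescence quantified 30 min later at room temperature.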
NPC1 prom act – NPC1 promoter activation; Huh7 NPC1 promoter luciferase reporter, 24 h; Potency, µM (top dose mostly 9.22 µM), hits mostly activators; actives 2.4% (n = 320,000); AID 485313; further: nearly all actives have a fitted effect of over 60% in size
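Readout is luciferase luminescence, reflecting NPC1 promoter activation in stably transfected Huh7 cells after 24 h compound exposure at 37 °C in reduced-serum medium with 10% FBS.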
Rab9 prom act – Rab9 promoter activation | Huh7 Rab9 promoter-luciferase reporter, luminescence, 24 h | Potency, µM (doses to about 9.22 µM), usual class: activators | actives 2.8% (n = 320,000) | AID 485297; further: nearly all actives have a fitted effect of over 60% in size
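Huh7 reporter line, Rab9 promoter upstream of luciferase. Compound exposure 24 h at 37 °C in reduced-serum medium with 10% FBS. Read-out: luminescence.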
FLuc modulator – counter-screen for miR-21 project: firefly luciferase inhibitors or activators; Potency, µM (top dose mostly 57.5 µM), usual class: inhibitors; AID 588342; purified FLuc, Km substrates, luminescence inhibition; actives 6.9% (n = 360,000); further: nearly all actives have a fitted effect of over 55% in size
Target sequence (P08659 whole entry, looked up): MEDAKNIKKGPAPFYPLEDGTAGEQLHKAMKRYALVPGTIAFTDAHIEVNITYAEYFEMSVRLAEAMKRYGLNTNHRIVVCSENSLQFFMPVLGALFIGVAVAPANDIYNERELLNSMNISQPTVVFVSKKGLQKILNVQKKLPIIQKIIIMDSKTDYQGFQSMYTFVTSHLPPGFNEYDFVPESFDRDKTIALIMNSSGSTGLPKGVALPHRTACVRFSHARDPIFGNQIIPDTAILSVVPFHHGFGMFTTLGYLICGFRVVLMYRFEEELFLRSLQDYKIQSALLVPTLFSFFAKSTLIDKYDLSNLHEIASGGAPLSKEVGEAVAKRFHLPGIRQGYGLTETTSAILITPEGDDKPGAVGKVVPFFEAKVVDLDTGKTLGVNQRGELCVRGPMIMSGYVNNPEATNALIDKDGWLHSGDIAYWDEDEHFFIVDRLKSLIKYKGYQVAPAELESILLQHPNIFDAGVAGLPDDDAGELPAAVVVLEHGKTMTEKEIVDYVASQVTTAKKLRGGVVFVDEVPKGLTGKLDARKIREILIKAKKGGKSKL
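Biochemical qHTS of compounds, final roughly 60 µM downward over six points, against 10 nM purified firefly luciferase using Km concentrations of substrates (10 uM D-luciferin, 10 uM ATP) in Tris acetate pH 7.5 buffer; luminescence output.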
Luc counter – counter-screen: inhibitors of Kinase-Glo firefly luciferase. actives 0.28% (n = 200,000). Kinase-Glo luciferase, ATP luminescence, 8 min. Q27757. Potency, µM (doses to about 38.3 µM), usual class: inhibitors; further: nearly all actives have a fitted effect of over 60% in size
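Compounds were added to a substrate mix at pH 7.2 (50 mM imidazole, 10 uM ATP, within the enzyme's linear range), followed by Kinase-Glo detection reagent; luminescence was measured after 8 minutes at ambient temperature.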
Numbers stand for hits; i = inactive; ? = inconclusive; nt = no result given; [ ] = another dose, or the depositor's remark. Rows were chosen to be rich in hits. Some 7.4% of all compounds tested hit in one or more screens of this group. The call rests on the fitted dose curve; in most records, active means well fitted curve in the direction sought with a large enough effect; inconclusive means small, poorly fitted or top-dose-only effect, or another doubt; inactive means no such curve, though single readings can be large; an effect the other way counts as inactive or inconclusive.

SMILES | SMN2 splice up | ELG1 genotoxic | NPC1 prom act | Rab9 prom act | FLuc modulator | Luc counter
CC(=O)c1cccc(NC(=O)CSc2ccc(-c3ccc4c(c3)OCO4)nn2)c1 | i | i | i | ? | ? | i
CCOC(=O)N1CCc2c(sc(NCc3cccc(F)c3)c2C(=O)Nc2ccc(OCC)cc2)C1 | nt | nt | nt | nt | 24µM | nt
CCCCn1nc(NC(=O)c2cccs2)c2cc3cc(OC)ccc3nc21 | i | i | i | i | 19µM | i
COc1ccccc1-c1nnc(-c2ccc(N3CCOCC3)cc2)o1 | 5.6µM | i | ? | ? | 19µM | i
COc1cccc(CNC(=O)CCC2CCCN(c3cc(C)nc(N4CCCC4)n3)C2)c1 (centres undefined) | nt | i | i | i | i | nt
Cc1cccc(Nc2nnc(SCC(=O)NC(=O)CN3CCCC3=O)s2)c1 | nt | i | i | i | 9.5µM | nt
Cc1ccc(Sc2cnc3ccccc3n2)cc1 | ? | 2.6µM | ? | 3.5µM | 6.7µM | i
CCOC(=O)CSc1nc(-c2ccc3c(c2)OCO3)ccc1C#N | i | ? | 2.5µM | 0.79µM | 5.4µM | i
COc1ccc(N=[N+]([O-])c2ccc(OC)cc2)cc1 | 7.08µM | nt | nt | nt | nt | nt
COc1ccc(-c2cc(C(F)(F)F)nc(SCC(=O)NCc3ccco3)n2)cc1OC | i | i | i | i | i | i
O=S(=O)(CCc1nc2ccccc2s1)c1ccc(Cl)cc1 | i | i | i | i | i | i
CCCC(=O)Nc1nc(-c2ccccc2)ns1 | ? | i | ? | ? | 17µM | i
Cc1noc(/C=C/c2ccccc2F)c1S(=O)(=O)N1CCC(C(=O)N2CCOc3ccccc32)CC1 | nt | nt | nt | nt | i | nt
CCOc1cccc2oc(-c3ccccc3Cl)cc(=O)c12 | nt | nt | nt | nt | nt | i
COc1ccc(NC(=O)Cn2nc(-c3ccccc3)c3cnc4ccc(C)cc4c32)cc1 | nt | nt | nt | nt | i | nt
Cc1ccc(C(=O)N/N=C/c2ccc(-c3cccc(Cl)c3)o2)cn1 | nt | i | i | i | ? | nt
O=C(Nc1ccc2ccccc2c1)c1ccc(Cl)cc1 | nt | 0.92µM | 0.5µM | 0.32µM | 0.54µM | nt
CC(C)COC(=O)N1CCCC1C(=O)O (centres undefined) | i | i | i | 3.2µM | i | i
COc1ccc(-n2ccnc2CN2CCCC(CO)(Cc3cccc(OC)c3)C2)cc1 (centres undefined) | nt | i | i | i | 24µM | nt
COc1ccc(OCc2cc(C(=O)NC3Cc4ccccc4C3)no2)c(Cl)c1 | nt | i | i | i | i | nt
CC(C)(C)NC(=O)[C@@H]1CC[C@@H]2[C@@H]3CC[C@@H]4NC(=O)C=C[C@@]4(C)[C@H]3CC[C@]21C | i | nt | nt | nt | nt | i
O=C(c1ccc(-c2ccc([N+](=O)[O-])cc2)o1)N1CCCCCCC1 | nt | i | ? | ? | 10.7µM | nt
CSc1ccccc1NC(=O)CSCc1ccc(C)cc1 | i | i | i | i | i | i
O=C(Nc1ccc([N+](=O)[O-])cc1)c1ccccc1 | nt | i | 2.2µM | 3.2µM | 17µM | nt
Cc1cccc(/C(N)=N/OC(=O)c2ccc3c(c2)OCO3)c1 | 25µM | 9.2µM | 2.8µM | 2.8µM | 0.19µM | 10µM
SMILES | SMN2 splice up | ELG1 genotoxic | NPC1 prom act | Rab9 prom act | FLuc modulator | Luc counter
O=c1cnn(-c2ccccc2)c(-c2ccccc2)c1 | i | i | i | i | 11µM | i
COc1cccc(-c2noc(C3CC(=O)N(c4ccc(F)cc4)C3)n2)c1OC (centres undefined) | nt | nt | nt | nt | i | nt
COc1ccc(C(=O)C2CCCN(C(=O)c3cccnc3SC)C2)c(C)c1 (centres undefined) | nt | i | i | i | i | i
Cc1nn(C)c(C)c1N=Cc1c(O)ccc2ccccc12 | i | i | i | i | 13µM | i
O=C(NCc1ccccc1Cl)c1ccc2c(c1)OCO2 | nt | i | i | i | ? | nt
COc1ccc(-c2nn(-c3ccccc3)cc2C(N)=O)cc1OC | nt | i | i | i | 17µM | nt
CCOc1ccccc1N1CCN(Cc2cn[nH]c2-c2ccc(F)cc2)CC1 | nt | i | i | i | i | nt
O=C(c1ccccc1F)N1CCCC(C(=O)N2CCc3ccccc3C2)C1 (centres undefined) | nt | i | i | i | i | nt
O=C(NCc1cccnc1)c1c[nH]c2cc3c(cc2c1=O)OCCO3 | i | ? | i | i | 6µM | i
Cn1c(=O)c2c(SCc3ccccn3)nc(C3CC3)nc2n(C)c1=O | i | 16µM | i | i | i | i
COc1ccc(C2=NN(S(=O)(=O)c3ccccc3)C(c3ccccc3)C2)cc1 (centres undefined) | nt | i | i | i | i | nt
Cc1c(NC(=S)N/N=C/c2ccc(Br)cc2)c(=O)n(-c2ccccc2)n1C | nt | i | i | i | i | nt
CCOC(=O)CNC(=O)CSc1ncnc2c1cnn2-c1ccc(Cl)cc1 | i | i | i | i | i | i
Cc1ccc(OC(=O)c2cccnc2)cc1 | i | i | i | i | ? | i
COc1ccc(C2=NS(=O)(=O)N(C)C(C(=O)NCc3ccccn3)=C2)cc1OC | nt | i | i | i | i | nt
COc1ccc(NC(=O)Nc2cccc([N+](=O)[O-])c2)cc1Cl | i | i | i | i | 21µM | i
Cc1ccc(N2C(=O)c3ccccc3C2Nc2ccccc2F)nc1 (centres undefined) | i | i | i | i | i | i
NC(=O)c1ccsc1NC(=O)CSc1nnc(NC2CC2)s1 | nt | i | nt | nt | nt | nt
Cc1ccc(C)c(NC(=O)Cn2cnc3c(oc4ccccc43)c2=O)c1 | i | ? | i | i | i | i
Cc1[nH]c2ccccc2c1/C=C(\C#N)C(=O)NC1CC1 | nt | ? | ? | ? | 17µM | nt
Fc1cccc(CSc2ccc(-c3ccc4c(c3)OCO4)nn2)c1 | ? | i | i | i | 11µM | i
Brc1ccccc1-n1ncc2c1ncn1nc(Cc3ccccc3)nc21 | i | nt | nt | nt | 17µM | nt
CCOC(=O)C1CCN(C(=O)c2ccc3c(c2)NC(=O)/C(=C\c2ccc(C)cc2)S3)CC1 | nt | i | i | i | 24µM | nt
CCn1cc2nc(SCC(=O)Nc3ccc(OC)c(OC)c3)n(Cc3ccc(OC)cc3)c(=O)c2n1 | nt | i | i | i | 17µM | nt
Cc1[nH]c2ccc(C(=O)N3CCCCC3)cc2c1C | 12.6µM | ? | 3.16µM | 3.16µM | 19µM | i
SMILES | SMN2 splice up | ELG1 genotoxic | NPC1 prom act | Rab9 prom act | FLuc modulator | Luc counter
COc1ccc(Cl)cc1C(=O)O/N=C(\N)c1ccccn1 | nt | ? | 4µM | i | ? | nt
CCOc1ccc(N(CC(=O)NN=C2CCCC2)S(C)(=O)=O)cc1 | nt | i | i | i | i | nt
COc1ccc([C@@H]2[C@@H]3C(=O)N(C(C)(C)C)C(=O)[C@@H]3[C@]3(CC(C)C)C(=O)N(c4cccc(Br)c4)C(=O)N23)cc1 | nt | i | i | i | i | nt
CC(C(N)=O)N1C(=O)c2cccc3cccc1c23 (centres undefined) | i | i | i | i | i | i
Cc1csc(NC(=O)Cc2ccc(F)cc2)n1 | nt | ? | ? | 3.55µM | ? | nt
CCN1C(=S)SC(=O)C1=C1C=C(C)N(CCOC)C(C)=C1 | ? | 1.64µM | 0.398µM | 0.794µM | 2.39µM | i
CC1=CN2C(=N)/C(=C/c3ccc(Sc4ccc(Cl)cc4)o3)C(=O)N=C2S1 | i | i | i | i | i | i
CC1CCN(CCCn2c(=S)[nH]c3c(sc4ccc([N+](=O)[O-])cc43)c2=O)CC1 | i | i | i | i | i | i
Oc1ccc(-c2nccc(-c3ccc(F)cc3)n2)cc1 | nt | ? | ? | ? | 13µM | nt
CCOc1ccc(C2C(=O)N(C3CCCCC3)CC(=O)N2C2CCCC2)cc1OC (centres undefined) | nt | nt | nt | nt | i | nt
